15 compounds from PubChem BioAssay (NCATS) can be followed below.

A short description of assay [1]: qHTS Assay for Identifying Gametocytocidal Compounds (AID 743244).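 Further: on the % scale 0 is the no-effect control and ±100 the full control effect; actives lower the fluorescent signal which means gametocytes are killed.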 Conditions: P. falciparum 3D7 stage III-V gametocytes, alamarBlue, 72 h; max response: stronger effect = lower value. The method in brief: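 3D7 gametocytes, stages III–V, 20,000/well; cpd 72 h, 37 °C/5% CO2; + alamarBlue 24 h; fluor. Ex 525/Em 598.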
A general note: qHTS replaces the single test concentration by a dilution series.

A short description of assay [2]: qHTS assay to identify small molecule inhibitors of chordoma cells - UCH-1 (AID 1259355). Further: on the % scale 0 is the no-effect control and ±100 the full control effect; nearly all actives have a fitted effect of over 55% in size. The method, boiled down: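 A 48hr growth-inhibition format: each drug tested at 15 concentrations together with added auranofin, camptothecin, doxorubicin, rubitecan and topotecan, with cell viability quantified as CellTiter-Glo luminescence.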
Assay [3] in a line: qHTS assay for small molecule agonists of the antioxidant response element (ARE) signaling pathway measured by Nrf2-dependant transcriptional activity - cell viability counter screen (AID 720653; active means well fitted curve in the direction sought with a large enough effect in the repeat runs; an effect the other way counts as inactive or inconclusive; further: potency means the concentration at half of the fitted maximal effect; on max response: on the % scale 0 is the no-effect control and ±100 the full control effect). The settings on record: ARE-bla HepG2 viability, CellTiter-Glo ATP luminescence, 16 h; max response: stronger effect = lower value. The method in brief: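 ARE-bla HepG2 cells (2,000/well) rested 5 hrs at 37C/5% CO2, then exposed to compounds in DMSO for 16 hrs. Viability was read in the same wells as intracellular ATP by luminescence, 30 min at room temperature after reagent addition.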

The nature of assay [4]: qHTS assay for cell viability of HEK293 cells (AID 743288). Further: nearly all actives have a fitted effect of over 50% in size. Further: potency means the concentration at half of the fitted maximal effect. On max response: on the % scale 0 is the no-effect control and ±100 the full control effect. Conditions: ATP luminescence (CellTiter-Glo), 18 h; max response: stronger effect = lower value. The method in brief: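 ATP luminescence (CellTiter-Glo) reports metabolically competent cell number after parental HEK293 cells, 2,000/well, were treated with DMSO-dissolved compounds for 18 h at 37 C; reagent incubation 30 min, room temperature.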

A short description of assay [5]: qHTS assay for cell viability of the p53RE-bla HCT-116 cell line (AID 743292). Further: nearly all actives have a fitted effect of over 55% in size. Further: potency means the concentration at half of the fitted maximal effect. The method, boiled down: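 Readout: CellTiter-Glo luminescence after 30 min RT. Treatment: compounds in DMSO, 16 h, 37 C. Cells: CellSensor p53RE-bla HCT-116, 4,000/well, preincubated 5 h.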
Assay [6] is described as follows: qHTS assay for small molecule agonists of the antioxidant response element (ARE) signaling pathway measured by Nrf2-dependant transcriptional activity (AID 720636; active means well fitted curve in the direction sought with a large enough effect in the repeat runs; an effect the other way counts as inactive or inconclusive;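 further: HepG2 cells with an ARE-driven luciferase reporter; % of control where 0% means no effect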). The method in brief: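 Reporter gene assay, HepG2 ARE-luc: 16 hr compound, 37 C, 5% CO2; read-out luciferase luminescence.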
Assay [7] is described as follows: qHTS assay for small molecule antagonists of the retinoid-related orphan receptor gamma (ROR-gamma) signaling pathway - cell viability counter screen (AID 720652; active means well fitted curve in the direction sought with a large enough effect in the repeat runs; an effect the other way counts as inactive or inconclusive;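 further: compound exposure lasted 16 hr before ATP read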; further: potency means the concentration at half of the fitted maximal effect). The method, boiled down:
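ATP-based viability readout in the ROR-gamma reporter CHO cells after 16 hr compound exposure under doxycycline induction.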

Values joined by “and” are separate entries in the source; they are usually repeats but may differ in a detail not shown here. Equal entries are not always repeated. Results filed as inconclusive are left out. Values without a mark were called inactive. Active and inactive are the calls of the source. Unless noted, the call rests on the fitted dose curve; in most records, active means well fitted curve in the direction sought with a large enough effect; inconclusive means small, poorly fitted or top-dose-only effect, or another doubt; inactive means no such curve, though single readings can be large; an effect the other way counts as inactive or inconclusive.

Turning to `CN1c2ccccc2C(NCCCCCCC(=O)O)c2ccc(Cl)cc2S1(=O)=O` (stereo unspecified), in assay [1], the max response is -8.42%. Also, the Potency entry in assay [2] is “inactive”.

As to `O=C1CN=C(c2ccccc2)c2cc(Cl)ccc2N1CC1CC1`, the max response in assay [1] was -0.952%. In addition, the Potency result in assay [2] was “inactive”.

With `O=[N+]([O-])c1cc(I)c(O)c(I)c1`, the max response in assay [1] was 0.0812%. The Potency entry in assay [2] was “inactive”.

For the compound `C#CC(C)(O)CC` (stereo unspecified), the max response in assay [1] is 4.2%. In addition, in assay [2], the Potency result was “inactive”.

Regarding `COc1ccc(OC)c([C@@H](O)[C@H](C)N)c1`, the max response in assay [1] was 0.514%. The Potency result in assay [2] is “inactive”.

For the compound `CCN(CC)C(=O)/C(Cl)=C(\C)OP(=O)(OC)OC`, in assay [1], the max response was -6.42%. Besides, the Potency entry in assay [2] was “inactive”.

With `C[N+]1([O-])[C@@H]2CC(OC(=O)[C@H](CO)c3ccccc3)C[C@H]1[C@@H]1O[C@@H]12` (stereo partly specified), the max response in assay [1] was 4.15% and -13.5%. Further, the Potency entry in assay [2] is “inactive”.

Regarding `CC(=O)OO`, the max response in assay [1] was -9.86%. In addition, in assay [2], the Potency result was “inactive”.

For the compound `Cc1cccc(C(C)c2cnc[nH]2)c1C` (stereo unspecified), the max response in assay [1] is 17.3%. Also, the Potency entry in assay [2] was “inactive”.

On to `O=[N+]([O-])C(Br)(CO)CO`, for which the max response in assay [3] was -12.6%. The Potency in assay [4] is 50.1 µM (active). For the same compound, the Potency entry in assay [5] is “inactive”.

On to `CCC1(c2ccccc2)C(=O)NC(=O)NC1=O`, for which, in assay [1], the max response is 6%.

For the compound `CCC1(CC)C(=O)NC(=O)N(C)C1=O`, the max response in assay [1] was -12.2%. For the same compound, the Potency result in assay [2] was “inactive”.

For the compound `COC1=CC(=O)O[C@@H](/C=C/c2ccccc2)C1`, the Potency result in assay [6], in assay [7] and in assay [5] was “inactive” in each case. Also, the max response was 4.02% in assay [3] and -13.6% in assay [4].

Take `COC(=O)[C@@H]1[C@H]2CC[C@@H](C[C@H]1OC(=O)c1ccccc1)N2C`: the max response in assay [1] was 5.25%.

Take `C[C@H]1CC[C@@H]2[C@@H](C)[C@H]3[C@H](C[C@H]4[C@@H]5CC=C6CC(O[C@@H]7O[C@H](CO)[C@H](O)[C@H](O[C@@H]8O[C@H](CO)[C@@H](O)[C@H](O)[C@H]8O)[C@H]7O[C@H]7O[C@@H](C)[C@H](O)[C@@H](O)[C@H]7O)CC[C@]6(C)[C@H]5CC[C@]34C)N2C1` (stereo partly specified): in assay [6], the Potency result is “inactive”. The Potency in assay [7] is 18.8 µM (active); in assay [3] it was 44.7 µM (active); in assay [4], 12.6 µM (active); in assay [5] it was 70.8 µM (active). Moreover, in assay [1], the max response was -0.257%.
